# Source: PubChem BioAssay
# Hits are enriched below; roughly 1.2% of the tested compounds scored in any of these assays.
# RGS12 GoLoco inh – RGS12 GoLoco-Gai1 interaction inhibition. 230,000 compounds, 0.44% hits. AID 880. Gai1:RGS12 GoLoco peptide FP, rhodamine, 10 min. P63096. Potency, µM (highest dose often 61.6 µM), most hits filed as inhibitors; active = well fitted inhibition curve with a large enough effect, not every such curve was filed as active; inactive = no such curve, though single readings can be large or run the other way; note: nearly all actives have a fitted effect of over 30% in size
# Anesthetic bind – candidate novel general anesthetic via apoferritin binding; apoferritin/1-aminoanthracene competitive binding, fluorescence; Potency, µM (titrated, usually from 77.5 µM), actives largely listed as inhibitors; 350,000 compounds, 0.074% hits; AID 485281; note: nearly all actives have a fitted effect of over 20% in size
# Target sequence (P02791 2-175 limits assumed): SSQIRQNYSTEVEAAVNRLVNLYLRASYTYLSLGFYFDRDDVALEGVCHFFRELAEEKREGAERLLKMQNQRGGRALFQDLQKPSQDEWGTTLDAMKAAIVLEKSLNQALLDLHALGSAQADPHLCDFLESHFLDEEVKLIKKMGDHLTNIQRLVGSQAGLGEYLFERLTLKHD
#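 Concentration-response curves derived by four-parameter Hill fitting of normalized fluorescence, where compounds displaced 1-AMA from 10 uM horse apoferritin following a brief 10 min room-temperature incubation; propofol titration acted as positive control.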
# BRCA1 expr up – activators of BRCA1 expression. 380,000 compounds, 1.1% hits. MCF7-BRCA1-FFLuc reporter, luminescence, 48 h; response scale: scaled: vehicle 0%, 10 µM genistein 100%. Potency, µM (top dose mostly 46.1 µM), usual class: activators. AID 624202; note: nearly all actives have a fitted effect of over 80% in size
#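 Luminescence from a BRCA1-driven firefly luciferase in MCF7 cells was read after 48 h compound exposure at 37 C. Data normalized against DMSO and a 10microM genistein activation control, then curve-fitted across the titration.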
# ERG Ets-DNA blk – ERG Ets/DNA interaction inhibition; P11308; fluorescence polarization, His-ERG Ets domain / labelled DNA; Potency, µM (doses to about 76.9 µM), hits mostly inhibitors; 370,000 compounds, 0.028% hits; active = well fitted inhibition curve with a large enough effect in the polarisation, with a control signal flat; inconclusive = small, poorly fitted or top-dose-only effect, or effect the other way, or a change in a side signal; inactive = no such curve, though single readings can be large or run the other way; the % refers to the polarisation;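 note: polarization taken with two DNA probes labelled with fluorescein and Texas red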
# Target sequence (P11308 whole entry, looked up, the tested form may be a part): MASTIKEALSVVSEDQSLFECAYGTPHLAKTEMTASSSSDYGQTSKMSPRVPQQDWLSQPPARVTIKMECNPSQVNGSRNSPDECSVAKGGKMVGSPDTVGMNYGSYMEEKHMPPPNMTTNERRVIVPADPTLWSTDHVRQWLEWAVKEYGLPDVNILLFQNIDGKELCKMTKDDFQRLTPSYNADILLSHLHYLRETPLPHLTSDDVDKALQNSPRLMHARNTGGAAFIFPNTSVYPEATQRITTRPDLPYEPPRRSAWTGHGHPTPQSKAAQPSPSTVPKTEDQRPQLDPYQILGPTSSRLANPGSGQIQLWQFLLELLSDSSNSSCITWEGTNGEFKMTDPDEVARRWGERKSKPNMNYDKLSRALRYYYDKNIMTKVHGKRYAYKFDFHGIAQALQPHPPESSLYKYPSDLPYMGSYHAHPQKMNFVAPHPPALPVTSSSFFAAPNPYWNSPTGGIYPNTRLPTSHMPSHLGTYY
#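 His-tagged ERG Ets domain (1 uM in the protein solution; 300mM KCl, 50mM Tris-HCl, 1mM EDTA, 1mM DTT, pH 7.5) received compound, then a probe mix of 5 nM fluorescein-DNA and 100nM Texas-615-DNA. Fluorescence polarization was read for both dyes.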
# Numbers stand for hits; . = inactive; ? = inconclusive; / = no result given; [ ] = remark or other dose. Unless noted, calls come from the whole dose curve; as a rule, active = well fitted curve in the direction sought with a large enough effect; inconclusive = small, poorly fitted or top-dose-only effect, or another doubt; inactive = no such curve, though single readings can be large; an effect the other way counts as inactive or inconclusive.
SMILES,RGS12 GoLoco inh,Anesthetic bind,BRCA1 expr up,ERG Ets-DNA blk
COC(=O)c1ccccc1,.,/,/,/
COc1ccc(-c2cc3ccc(OC)cc3cn2)cc1,/,/,?,.
CC1OC1c1ccc(-c2ccc(C3OC3C)cc2)cc1 (stereo not given),/,/,5µM,.
NNC(=O)c1ccc(-c2ccccc2F)cc1,.,.,.,.
C=C(C)C(=O)OC1(C(F)(F)F)Oc2cc(C)ccc2NC1=O (stereo not given),.,17.8µM,.,.
COC(=O)c1ccc(Cn2c(C)cc(C)[n+]2C)o1,17.8µM,.,.,.
CC(C)C[C@H](NC(=O)[C@H](CCCCN)NC(=O)[C@H](CCCNC(=N)N)NC(=O)[C@H](C)NC(=O)[C@H](CO)NC(=O)[C@H](CCCCN)NC(=O)[C@H](CCCNC(=N)N)NC(=O)[C@H](C)NC(=O)CNC(=O)[C@@H](NC(=O)[C@H](Cc1ccccc1)NC(=O)CNC(=O)CNC(=O)[C@@H](N)Cc1ccccc1)[C@@H](C)O)C(=O)N[C@@H](C)C(=O)N[C@@H](CC(N)=O)C(=O)N[C@@H](CCC(N)=O)C(=O)O,/,.,/,/
N#Cc1cc2ccccc2nc1N,.,.,.,.
Cc1cc(Cl)ccc1OCC(=O)Nc1cccc(-c2nc3ccccc3o2)c1,/,/,.,/
CCCC(=O)Nc1ccc(C(=O)NN=C(C2CC2)C2CC2)cc1,.,.,.,.
CCN(c1ccccc1)c1nc(N)nc(C#N)n1,/,/,.,/
CCC(=O)Nc1ccc2nc(C3CC3)n(Cc3ccccc3)c(=O)c2c1,.,.,4µM,.
COCC(=O)N/N=C\c1ccccc1OC/C=C/c1ccccc1,/,?,.,.
C=CCNc1ncnc2c1cnn2-c1cccc(C)c1,.,.,2.24µM,.
O=C(N/N=C/c1cccc([N+](=O)[O-])c1)c1cccs1,.,.,12.6µM,.
CCOc1cnc(-c2ccc(OC)cc2)o1,.,.,7.94µM,.
CC(C)(C)C(=O)Cn1ncc(N2CCCC2)c(Br)c1=O,.,.,10µM,.
c1ccc2sc(-c3ccncc3)nc2c1,.,.,?,.
Cc1ccc(/C=C2/NC(=O)N(c3ccccc3)C2=O)o1,.,.,7.94µM,.
Nc1ccc2nc(-c3ccccn3)[nH]c2c1,.,.,11µM,.
Cc1ccccc1CNC(=O)Nc1ccc(Cl)cc1,/,.,7.1µM,.
CC(=O)Nc1ccn(C2OC(C(COC(C)=O)NC(=O)C(C)NC(=O)OC(C)(C)C)C(OC(C)=O)C2OC(C)=O)c(=O)n1 (stereo not given),/,.,/,/
O=c1[nH]c2ccccc2nc1/C=C(\O)c1cccs1,.,.,.,.
O=C(Nc1nnc(Cc2ccccc2)s1)C1CCN(C(=O)c2cccs2)CC1,/,/,.,/
COc1ccc2cc3c(N)c(C(=O)NCc4ccco4)sc3nc2c1,.,.,5.6µM,?
SMILES,RGS12 GoLoco inh,Anesthetic bind,BRCA1 expr up,ERG Ets-DNA blk
c1ccc(OCCNc2ccn3nc(-c4ccco4)cc3n2)cc1,/,/,14µM,/
c1csc(-c2nc3ccccc3s2)c1,.,.,7.94µM,.
O=C(C[n+]1cccc(Br)c1)c1ccc2c(c1)CCCC2,/,/,.,/
O=[N+]([O-])c1ccc(Cl)c(S(=O)(=O)/N=C(/Sc2ccc(Br)cc2)c2ccccc2)c1,/,/,.,/
Cc1c(CC(=O)NCCc2ccccc2)c(=O)oc2c(C)c3occ(C(C)(C)C)c3cc12,/,?,/,.
N/C(=N\OC(=O)c1ccc(Br)cc1)c1cccc([N+](=O)[O-])c1,/,.,?,.
S=C(NCCc1c[nH]c2ccccc12)NC1CCCCC1,.,.,11µM,.
Cc1ccc(C(=O)OCC(=O)N2CCc3ccccc32)cc1,.,.,.,.
NCCCC[C@H](NC(=O)[C@H](Cc1c[nH]c2ccccc12)NC(=O)[C@H](CC(=O)O)NC(=O)[C@H](Cc1cnc[nH]1)NC(=O)[C@H](CO)NC(=O)[C@H](Cc1c[nH]c2ccccc12)NC(=O)[C@H](Cc1cnc[nH]1)NC(=O)[C@@H]1CCC(=O)N1)C(=O)N1CCC[C@H]1C(=O)NCC(N)=O,/,.,/,/
Cc1ccc(C)c(NC(=S)Nc2ncccc2C)c1,.,.,7.9µM,.
Cc1cc(/C=C2/C(=O)NN(c3ccccc3)C2=O)c(C)n1-c1ccc(O)cc1,.,.,.,.
C=C1C=C(C)n2ncc(C(=O)NCCCCCC)c2N1,/,/,.,/
CCC[C@H](NC(C)=O)C(=O)N[C@H]1CC(=O)ONCCCC[C@@H](C(N)=O)NC(=O)[C@H](Cc2c[nH]c3ccccc23)NC(=O)[C@H](CCCN=C(N)N)NC(=O)[C@@H](Cc2ccc3ccccc3c2)NC(=O)[C@H](Cc2cnc[nH]2)NC1=O,/,.,/,/
CC1=NC(=O)C(N=Nc2ccccc2)N1c1ccccc1 (stereo not given),.,.,.,.
NC(=[SH+])N=N/C=C1/C=CC=CN1.O=S(=O)(O)O.[Fe],.[14.2 µM],/,/,/
CSCc1ccc(C(=O)Nc2cccc(C)c2C)cc1,.,.,11.2µM,.
O=C(NCc1cccs1)c1csc2c1CCCCC2,.,?,.,/
O=C(N/N=C/c1ccncc1)c1cccs1,/,.,12.6µM,.
Cc1ccc(C2NNC(=O)C2NC(=O)c2ccccc2)cc1 (stereo not given),.,.,11µM,.
O=C(Nc1nccs1)c1ccc2sc([C@H]3C[C@H](O)[C@@H](CO)O3)nc2c1,/,/,13µM,/
CCCc1cc(C(=O)Nc2ccc(F)c(Cl)c2)no1,/,.,11µM,.
COc1cc(O)c2c(=O)c(-c3ccc(O[C@@H]4O[C@H](CO)[C@@H](O)[C@H](O)[C@H]4O)cc3)coc2c1,/,.,2µM,.
CCS(=O)(=O)c1ccc(O)c(NC(=O)/C=C/c2ccccc2)c1,.,.,12.6µM,.
CN(C)c1ccc(/C=C/c2ccc3cc(F)ccc3n2)cc1,/,/,.,/
Cc1ccc(NC(=O)CCn2nnc3ccccc32)cc1,.,.,11.2µM,.
SMILES,RGS12 GoLoco inh,Anesthetic bind,BRCA1 expr up,ERG Ets-DNA blk
CS(=O)(=O)c1cc([N+](=O)[O-])c(Sc2nc3ccccc3[nH]2)c([N+](=O)[O-])c1,7.9µM,.,.,.
Brc1ccc(-c2nnc(-c3cccnc3)o2)cc1,/,/,4.5µM,.
CN(C)c1ccc(C=Nc2ccc(/C=C3\C=Cc4ccccc43)cc2)cc1,/,/,.,/
CCCc1noc(-c2ccc(-c3ccccc3)cc2)n1,.,.,8.91µM,.
O=C(CNC(=O)c1ccccc1F)N/N=C/c1cccs1,/,.,10µM,.
CC(=NO)c1ccc2c(c1)Cc1cc([N+](=O)[O-])ccc1-2,/,/,5.6µM,.
CCSc1nnc(NC(=O)c2csc(C)c2)s1,.,.,5µM,.
COc1ccccc1CN(C)CC(=O)c1c(C)[nH]c2ccccc12,/,/,.,/
C/C=C(\C)NNC(=O)Cc1ccc(OC)cc1,/,/,.,/
Cc1ccc(-c2cc3ccccc3nc2N)cc1,/,.,10µM,.
Cc1cccc(-n2nnc(C(=O)Nc3ccc(F)cc3)c2N)c1,.,.,4.47µM,.
CCN(Cc1ccccc1)c1ccc(/C=N/N2CCOCC2)cc1,.,.,.,.
O=C(CSc1ccc(Cl)cc1)c1ccco1,.,?,.,.
